Laboratory results published in PubChem BioAssay (NCATS).
Results filed as inconclusive are left out. Entries that show only a call come without a potency. Active and inactive are the calls of the source. The call rests on the fitted dose curve; in most records, active means well fitted inhibition curve with a large enough effect; inconclusive means small, poorly fitted or top-dose-only effect; inactive means flat fitted curve, though single readings scatter.

What was measured:
Assay in all cases: qHTS profiling for inhibitors of Plasmodium falciparum proliferation (AID 504749); further: nearly all actives have a fitted effect of over 60% in size
Details in all cases: P. falciparum in erythrocytes, SYBR Green DNA, 72 h; series mostly up to 28.7 µM
[1] = test system: CP262
Summary of the method: (§1)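 Parasite proliferation within erythrocytes, 72 h exposure. Endpoint: SYBR Green I fluorescence after overnight lysis at room temperature. Controls: 0.29 uM artemisinin, DMSO.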

[2] = test system: CP266
Summary of the method: as §1

[3] = test system: CP268
Summary of the method: as §1

[4] = test system: CP269
Summary of the method: as §1

[5] = test system: CP291
Summary of the method: as §1

[6] = test system: CP297
Summary of the method: as §1

[7] = test system: CP305
Summary of the method: as §1

[8] = test system: CP315
Summary of the method: as §1

[9] = test system: CP325
Summary of the method: as §1

[10] = test system: CP329
Summary of the method: as §1

[11] = test system: CP250
Summary of the method: as §1

[12] = test system: CP252
Summary of the method: as §1

[13] = test system: CP256
Summary of the method: as §1

[14] = test system: DFO2036
Summary of the method: as §1

[15] = test system: CP260
Summary of the method: as §1

[16] = test system: CP286
Summary of the method: as §1

[17] = test system: CP247
Summary of the method: as §1

[18] = test system: CP335
Summary of the method: as §1

[19] = test system: CP238
Summary of the method: as §1

[20] = test system: CP265
Summary of the method: as §1
Potency means the concentration at half of the fitted maximal effect.

| Compound | Potency [1] | Potency [2] | Potency [3] | Potency [4] | Potency [5] | Potency [6] | Potency [7] | Potency [8] | Potency [9] | Potency [10] | Potency [11] | Potency [12] | Potency [13] | Potency [14] | Potency [15] | Potency [16] | Potency [17] | Potency [18] | Potency [19] | Potency [20] |
| --- | --- | --- | --- | --- | --- | --- | --- | --- | --- | --- | --- | --- | --- | --- | --- | --- | --- | --- | --- | --- |
| N[C@@H](Cc1ccc(O)c(O)c1)C(=O)O | inactive | inactive | inactive | inactive | inactive | inactive | inactive | inactive | inactive | inactive | – | – | – | – | – | – | – | – | – | – |
| CC(N)C12CC3CC(CC(C3)C1)C2 (stereo unspecified) | inactive | inactive | – | inactive | – | 7.57 µM (active) | – | inactive | – | – | inactive | inactive | inactive | inactive | – | – | – | – | – | – |
| CNCC[C@H](Oc1cccc2ccccc12)c1cccs1 | – | inactive | – | – | inactive | – | inactive | inactive | inactive | inactive | – | – | – | – | 8.91 µM (active) | 12.6 µM (active) | – | – | – | – |
| O=C(O)c1cn(C2CC2)c2cc(N3CCNCC3)c(F)cc2c1=O | – | – | – | – | – | – | – | – | – | – | – | – | – | – | – | – | inactive | – | – | – |
| CCCCOc1ccc(CC(=O)NO)cc1 | 2.56 µM (active) | – | – | – | 3.22 µM (active) | – | 4.55 µM (active) | – | – | 3.22 µM (active) | 2.24 µM (active) | 3.98 µM (active) | 1.41 µM (active) | 2.82 µM (active) | 2.82 µM (active) | 3.98 µM (active) | 4.47 µM (active) | 1.61 µM (active) | – | – |
| CCOC(=O)c1ccc(C#Cc2ccc3c(c2)C(C)(C)CCS3)nc1 | inactive | inactive | – | inactive | – | inactive | – | inactive | inactive | inactive | – | inactive | – | inactive | – | – | – | – | inactive | – |
| CC(C)(C)C(=O)OCOP(=O)(COCCn1cnc2c(N)ncnc21)OCOC(=O)C(C)(C)C | inactive | inactive | inactive | – | inactive | – | inactive | inactive | inactive | inactive | – | – | – | – | – | – | inactive | – | – | – |
| CCC(C)(C)c1ccc(CC(C)CN2C[C@@H](C)O[C@@H](C)C2)cc1 (stereo partly specified) | inactive | inactive | inactive | inactive | inactive | inactive | inactive | inactive | inactive | inactive | inactive | inactive | inactive | inactive | – | – | inactive | inactive | inactive | inactive |
| CNC(=O)c1cc(Oc2ccc(NC(=O)Nc3ccc(Cl)c(C(F)(F)F)c3)cc2)ccn1 | – | – | – | – | – | 9.53 µM (active) | – | – | – | – | 10 µM (active) | – | – | – | – | – | 10 µM (active) | – | 10 µM (active) | – |
| C1CCC(C(CC2CCCCN2)C2CCCCC2)CC1 (stereo unspecified) | inactive | 15.1 µM (active) | 12 µM (active) | 13.5 µM (active) | 12 µM (active) | 13.5 µM (active) | – | – | – | – | 12.6 µM (active) | 11.2 µM (active) | 10 µM (active) | 11.2 µM (active) | 8.91 µM (active) | 3.98 µM (active) | 11.2 µM (active) | 9.53 µM (active) | – | – |
| CN(Cc1cc(Br)cc(Br)c1N)C1CCCCC1 | inactive | inactive | inactive | inactive | inactive | inactive | inactive | inactive | inactive | inactive | inactive | inactive | inactive | inactive | – | – | inactive | – | – | inactive |
